Assay [1] is described as follows: NCI Yeast Anticancer Drug Screen. Data for the rad50 strain (AID 155).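 Further: 0% = growth of vehicle-only cultures of the same strain.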 As to conditions: S. cerevisiae rad50 strain growth inhibition, hits give high values. Put shortly:
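Cells are treated with compound, grown, and their growth is then scored against vehicle-only cultures of the same repair-deficient yeast strain.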

A short description of assay [2]: NCI Yeast Anticancer Drug Screen. Data for the mec2-1 strain (AID 157). As to conditions: S. cerevisiae mec2-1 strain, hits give high values. Put shortly:
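Using mec2-1 yeast: add compound, measure growth, express inhibition versus vehicle-treated cultures.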

Assay [3] in a line: NCI Yeast Anticancer Drug Screen. Data for the sgs1 mgt1 strain (AID 161).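 Further: 0% = growth of cultures given vehicle only.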 Particulars: S. cerevisiae sgs1 mgt1 strain, hits give high values. The method, boiled down: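 Yeast cells carrying a defined DNA-repair defect were exposed to test compounds. Growth inhibition was measured relative to vehicle-treated controls.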
Assay [4] is described as follows: NCI Yeast Anticancer Drug Screen. Data for the cln2 rad14 strain (AID 165).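 Further: 0% = growth equal to vehicle treated cultures.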 As to conditions: S. cerevisiae cln2 rad14 strain, hits give high values. The method, boiled down: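 Yeast strain cln2 rad14, bearing defects in cell cycle control and DNA repair, serves as the test system; values reflect growth inhibition compared with vehicle.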
Assay [5] is described as follows: NCI Yeast Anticancer Drug Screen. Data for the bub3 strain (AID 167). As to conditions: S. cerevisiae bub3 mutant strain, hits give high values. The method, boiled down: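 Part of a panel of yeast mutants defective in DNA damage repair or cell cycle regulation. Each strain is grown with compound, and inhibition is calculated relative to solvent-treated cultures.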

Assay [6] is described as follows: NCI Yeast Anticancer Drug Screen. Data for the mlh1 rad18 strain (AID 175). As to conditions: S. cerevisiae mlh1 rad18 strain growth inhibition, hits give high values. The method, boiled down:
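Steps: expose repair-defective yeast to compound; measure growth; express inhibition against vehicle-treated controls.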

Where [7] appears, read: at 5.0 µM (retest, dose inferred, filed as 0.5).
[8] abbreviates: at 50.0 µM (retest, dose inferred, filed as 5.0).

SMILES strings stand for the structures. Compounds without any hit were thinned out: in the full panel of roughly 79,000, 15% have a hit. A number with no mark means an inactive call. Activity calls are given as the source filed them. No stated cut-off is given here; in the data, active means growth inhibition above about 70%; inactive means the rest.

On to `CC1=CC[C@@H]2[C@@H](CC[C@@]2(C)O)C(C)(C)[C@H]1CC[C@@H]1[C@@]2(C)CC[C@@H](O)C(C)(C)O[C@@H]2CC[C@]1(C)O`, for which the growth inhibition in assay [1] (setting [7]) is 12%; in assay [1] (setting [8]) it was 39%; in assay [1] (at 50.0 µM) it was 62.9%; in assay [2] (setting [7]), -8%; in assay [2] (setting [8]), 19%; in assay [2] (at 50.0 µM) it was 38%. In addition, the growth inhibition in assay [3] (setting [7]) is 4%; in assay [3] (setting [8]), 70% (active); in assay [3] (at 50.0 µM), 77.5% (active); in assay [4] (setting [7]) it was 18%; in assay [4] (setting [8]) it was 19%; in assay [4] (at 50.0 µM) it was 46%. The growth inhibition was 17% in assay [5] (setting [7]); 33% in assay [5] (setting [8]); 45.8% in assay [5] (at 50.0 µM); -2% in assay [6] (setting [7]); 20% in assay [6] (setting [8]); 12.6% in assay [6] (at 50.0 µM).

As for `Cc1ccc(/C=N/Nc2cc(C)c3cccc(C)c3n2)s1`, the growth inhibition is 9% in assay [1] (setting [7]); 94% (active) in assay [1] (setting [8]); 89.3% (active) in assay [1] (at 50.0 µM); -1% in assay [2] (setting [7]); 95% (active) in assay [2] (setting [8]); 92.6% (active) in assay [2] (at 50.0 µM). For the same compound, the growth inhibition in assay [3] (setting [7]) was 3%; in assay [3] (setting [8]), 93% (active); in assay [3] (at 50.0 µM), 92% (active); in assay [4] (setting [7]), 3%; in assay [4] (setting [8]), 95% (active); in assay [4] (at 50.0 µM), 90.3% (active). The growth inhibition in assay [5] (setting [7]) was 4%; in assay [5] (setting [8]), 97% (active); in assay [5] (at 50.0 µM), 90.8% (active); in assay [6] (setting [7]), 13%; in assay [6] (setting [8]) it was 93% (active); in assay [6] (at 50.0 µM), 90% (active).

Take `CCC1C[N+]2=C(c3cc(OC)c(OC)cc3CC2)c2c1cc1n2CCc2cc(OC)c(OC)cc2-1` (configuration not stated): the growth inhibition in assay [1] (setting [7]) is 99% (active); in assay [1] (setting [8]), 99% (active); in assay [1] (at 50.0 µM), 93% (active); in assay [2] (setting [7]), 100% (active); in assay [2] (setting [8]), 99% (active); in assay [2] (at 50.0 µM), 94.8% (active). The growth inhibition in assay [3] (setting [7]) is 99% (active); in assay [3] (setting [8]), 99% (active); in assay [3] (at 50.0 µM), 94.5% (active); in assay [4] (setting [7]), 96% (active); in assay [4] (setting [8]) it was 99% (active); in assay [4] (at 50.0 µM), 92.8% (active). In addition, the growth inhibition in assay [5] (setting [7]) was 99% (active); in assay [5] (setting [8]), 99% (active); in assay [5] (at 50.0 µM), 93.5% (active); in assay [6] (setting [7]) it was 97% (active); in assay [6] (setting [8]), 99% (active); in assay [6] (at 50.0 µM), 93.6% (active).

In the case of `COc1ccc(C(Cn2ccnc2)Sc2ccc(Cl)c(Cl)c2)cc1` (configuration not stated), the growth inhibition in assay [1] (setting [7]) was 74% (active); in assay [1] (setting [8]) it was 97% (active); in assay [1] (at 50.0 µM) it was 92.9% (active); in assay [2] (setting [7]), 60%; in assay [2] (setting [8]), 97% (active); in assay [2] (at 50.0 µM) it was 93.8% (active). In addition, the growth inhibition in assay [3] (setting [7]) was 72% (active); in assay [3] (setting [8]) it was 97% (active); in assay [3] (at 50.0 µM), 88.7% (active); in assay [4] (setting [7]), 47%; in assay [4] (setting [8]), 86% (active); in assay [4] (at 50.0 µM) it was 90.7% (active). Besides, the growth inhibition is 76% (active) in assay [5] (setting [7]); 98% (active) in assay [5] (setting [8]); 86.5% (active) in assay [5] (at 50.0 µM); 81% (active) in assay [6] (setting [7]); 96% (active) in assay [6] (setting [8]); 91.3% (active) in assay [6] (at 50.0 µM).

`CC1=CC(=O)C=CC1(C)C(Cl)(Cl)Cl` (configuration not stated): the growth inhibition in assay [1] (setting [7]) was -16%; in assay [1] (setting [8]), -24%; in assay [1] (at 50.0 µM), -3.05%; in assay [2] (setting [7]) it was -15%; in assay [2] (setting [8]), -12%; in assay [2] (at 50.0 µM) it was -1.55%. For the same compound, the growth inhibition is 0% in assay [3] (setting [7]); -6% in assay [3] (setting [8]); -11.6% in assay [3] (at 50.0 µM); -44% in assay [4] (setting [7]); -10% in assay [4] (setting [8]); 44.3% in assay [4] (at 50.0 µM). Also, the growth inhibition is -6% in assay [5] (setting [7]); 2% in assay [5] (setting [8]); -0.65% in assay [5] (at 50.0 µM); -10% in assay [6] (setting [7]); -22% in assay [6] (setting [8]); 1% in assay [6] (at 50.0 µM).

Turning to `N#CC(=C1SCS1)[N+](=O)[O-]`, the growth inhibition in assay [1] (setting [7]) was 91% (active); in assay [1] (setting [8]), 99% (active); in assay [1] (at 50.0 µM), 91.1% (active); in assay [2] (setting [7]), 98% (active); in assay [2] (setting [8]), 100% (active); in assay [2] (at 50.0 µM), 92.4% (active). For the same compound, the growth inhibition in assay [3] (setting [7]) is 98% (active); in assay [3] (setting [8]), 100% (active); in assay [3] (at 50.0 µM), 92% (active); in assay [4] (setting [7]), 31%; in assay [4] (setting [8]) it was 99% (active); in assay [4] (at 50.0 µM), 92.2% (active). Also, the growth inhibition in assay [5] (setting [7]) is 95% (active); in assay [5] (setting [8]) it was 99% (active); in assay [5] (at 50.0 µM), 89.9% (active); in assay [6] (setting [7]) it was 98% (active); in assay [6] (setting [8]), 99% (active); in assay [6] (at 50.0 µM), 92.7% (active).

Turning to `CN(Cc1ccccc1)c1ccc(SC#N)cc1`, the growth inhibition in assay [1] (setting [7]) is -2%; in assay [1] (setting [8]), 82% (active); in assay [1] (at 50.0 µM) it was 81% (active); in assay [2] (setting [7]), -4%; in assay [2] (setting [8]) it was 61%; in assay [2] (at 50.0 µM), 87.5% (active). The growth inhibition in assay [3] (setting [7]) is -5%; in assay [3] (setting [8]), 90% (active); in assay [3] (at 50.0 µM) it was 79.5% (active); in assay [4] (setting [7]) it was -5%; in assay [4] (setting [8]), -4%; in assay [4] (at 50.0 µM) it was 24.6%. Further, the growth inhibition in assay [5] (setting [7]) is 6%; in assay [5] (setting [8]), 80% (active); in assay [5] (at 50.0 µM), 92.7% (active); in assay [6] (setting [7]), 3%; in assay [6] (setting [8]) it was 85% (active); in assay [6] (at 50.0 µM), 89% (active).

On to `CCc1oc2ccccc2c1C(=O)c1cc(Br)c(O)c(Br)c1`, for which the growth inhibition is 29% in assay [1] (setting [7]); 99% (active) in assay [1] (setting [8]); 99.2% (active) in assay [1] (at 50.0 µM); 11% in assay [2] (setting [7]); 100% (active) in assay [2] (setting [8]); 99.3% (active) in assay [2] (at 50.0 µM). The growth inhibition in assay [3] (setting [7]) was 8%; in assay [3] (setting [8]) it was 99% (active); in assay [3] (at 50.0 µM), 99.2% (active); in assay [4] (setting [7]), 8%; in assay [4] (setting [8]) it was 100% (active); in assay [4] (at 50.0 µM), 99% (active). The growth inhibition in assay [5] (setting [7]) is 1%; in assay [5] (setting [8]), 99% (active); in assay [5] (at 50.0 µM) it was 99.3% (active); in assay [6] (setting [7]), 18%; in assay [6] (setting [8]), 99% (active); in assay [6] (at 50.0 µM), 99.2% (active).

As for `Cc1c(O)ccc(SC#N)c1C`, the growth inhibition in assay [1] (setting [7]) was -7%; in assay [1] (setting [8]), 82% (active); in assay [1] (at 50.0 µM), 88.5% (active); in assay [2] (setting [7]), 2%; in assay [2] (setting [8]), 74% (active); in assay [2] (at 50.0 µM), 83.8% (active). The growth inhibition in assay [3] (setting [7]) is 7%; in assay [3] (setting [8]), 75% (active); in assay [3] (at 50.0 µM) it was 86.7% (active); in assay [4] (setting [7]) it was 29%; in assay [4] (setting [8]), 85% (active); in assay [4] (at 50.0 µM), 84% (active). For the same compound, the growth inhibition in assay [5] (setting [7]) was -3%; in assay [5] (setting [8]) it was 84% (active); in assay [5] (at 50.0 µM), 87.5% (active); in assay [6] (setting [7]), -1%; in assay [6] (setting [8]) it was 87% (active); in assay [6] (at 50.0 µM) it was 88.5% (active).
